NSD2 inh: blocks human histone methyltransferase NSD2 | NSD2 peptide methylation, AlphaScreen, 120 min | hit rate 0.54% among 310,000 | inhibition, % at 12.5 µM; in the data active = inhibition above about 50%
Target sequence (O96028 whole entry, looked up): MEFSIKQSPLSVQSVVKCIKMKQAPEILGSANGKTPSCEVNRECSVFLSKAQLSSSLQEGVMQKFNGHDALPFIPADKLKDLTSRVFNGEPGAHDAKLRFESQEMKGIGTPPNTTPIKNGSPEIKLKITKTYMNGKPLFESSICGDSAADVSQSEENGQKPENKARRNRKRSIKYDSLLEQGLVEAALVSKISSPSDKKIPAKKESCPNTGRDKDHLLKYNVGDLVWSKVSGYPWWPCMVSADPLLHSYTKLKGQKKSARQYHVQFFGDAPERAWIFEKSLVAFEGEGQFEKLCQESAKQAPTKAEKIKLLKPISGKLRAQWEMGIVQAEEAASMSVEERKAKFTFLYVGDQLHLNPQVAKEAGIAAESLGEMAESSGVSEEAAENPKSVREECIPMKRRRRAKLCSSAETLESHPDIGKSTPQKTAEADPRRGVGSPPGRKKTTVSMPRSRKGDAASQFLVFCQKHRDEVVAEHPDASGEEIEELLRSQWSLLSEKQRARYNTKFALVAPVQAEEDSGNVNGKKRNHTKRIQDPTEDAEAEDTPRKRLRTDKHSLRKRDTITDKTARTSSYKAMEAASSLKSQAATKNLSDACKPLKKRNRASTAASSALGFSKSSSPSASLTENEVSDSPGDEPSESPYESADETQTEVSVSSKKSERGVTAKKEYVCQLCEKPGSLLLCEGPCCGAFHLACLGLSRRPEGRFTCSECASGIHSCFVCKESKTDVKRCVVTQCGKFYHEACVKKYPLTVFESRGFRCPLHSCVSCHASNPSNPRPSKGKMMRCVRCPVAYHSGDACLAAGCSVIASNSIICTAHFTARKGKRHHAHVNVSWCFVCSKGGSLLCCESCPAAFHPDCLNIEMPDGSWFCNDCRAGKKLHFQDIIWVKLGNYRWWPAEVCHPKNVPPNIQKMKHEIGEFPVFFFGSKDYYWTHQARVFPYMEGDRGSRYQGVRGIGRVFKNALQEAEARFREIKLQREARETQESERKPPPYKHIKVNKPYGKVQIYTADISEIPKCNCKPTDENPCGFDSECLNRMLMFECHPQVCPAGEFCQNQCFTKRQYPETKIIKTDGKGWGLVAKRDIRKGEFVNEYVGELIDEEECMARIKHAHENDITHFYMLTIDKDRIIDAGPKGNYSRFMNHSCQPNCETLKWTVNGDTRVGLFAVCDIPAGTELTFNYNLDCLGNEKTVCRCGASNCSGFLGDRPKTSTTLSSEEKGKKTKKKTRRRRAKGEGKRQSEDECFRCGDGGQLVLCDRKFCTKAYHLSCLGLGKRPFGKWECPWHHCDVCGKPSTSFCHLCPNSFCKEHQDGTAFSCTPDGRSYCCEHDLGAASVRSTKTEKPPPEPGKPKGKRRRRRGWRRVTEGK
Env fusion inh: HIV envelope-mediated fusion inhibition | inhibition, % at 12.3 µM | HeLa-JRFL Env/CEM21 cell fusion, luciferase | hit rate 1.1% among 360,000;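 active = mean replicate inhibition score of at least 50 and every replicate individually at or above 50; inconclusive = only one of the two criteria met; inactive = mean below 50 and not all replicates reaching 50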
F508del corr: correctors of CFTR F508del function in bronchial epithelial cells. activity (quench increase), % at 7.58 µM. CFBE cells, YFP halide quenching; stimulated with forskolin plus potentiator P3; % fluorescence drop versus neutral controls. hit rate 0.36% among 350,000;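 active = mean added fluorescence quench of at least 8% versus neutral control, with both replicates also reaching 8%; inconclusive = only one of the mean or replicate conditions met; inactive = mean below 8% and not both replicates reaching 8%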;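 note: cells transiently co-express mutant CFTR-F508del with the halide-sensitive YFP; corrector assay measuring rescue of mutant channel to the surface after 24 h compound exposure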
CASP6 VEID inh: inhibitors of human caspase-6 | P55212 | purified caspase-6, Z-VEID-R110 cleavage fluorescence | inhibition, % at 12.5 µM | hit rate 0.53% among 350,000;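 active = mean inhibition across replicates at least about 35%, with every replicate also reaching that limit, limit read from the data; inconclusive = only one of the two criteria met; inactive = neither criterion met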
PglD inh: blocks C. jejuni PglD acetyltransferase activity; purified PglD enzyme, DTNB colorimetric CoA detection; inhibition, % at 12.5 µM; hit rate 0.098% among 360,000; in the data active = inhibition above about 16%, passing the limit was not always enough; inconclusive = no clear call, values can overlap the other calls
ALR inh: human ALR oxidase inhibition via reduced H2O2. P55789. purified ALR, DTT oxidation, H2O2 HRP-luminol luminescence. inhibition, % (test concentration not listed). hit rate 3.8% among 290,000. AID 485317;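 active = mean replicate inhibition above about 79%, with every replicate also reaching it, limit read from the data; inconclusive = only one of the two criteria met; inactive = mean below limit and not every replicate reaching it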
Of the large screens only hits and unclear results are named; the others gave an inactive call; ! = a repeat was not active; [ ] = another dose, or the depositor's remark. An excerpt weighted towards active compounds, which were near 4.1% of everything screened.

COc1ccc(CNC(=O)CS(=O)Cc2nc(-c3ccc(OC)c(OC)c3)oc2C)cc1 (stereo not given)	ALR inh 99
Cc1ccc(S(=O)(=O)N(C)C[C@H]2Oc3c(NC(=O)C4CCOCC4)cccc3C(=O)N([C@@H](C)CO)C[C@H]2C)cc1	none (no result: NSD2 inh, ALR inh)
S=c1[nH]nc(-c2cccnc2)n1/N=C/c1ccccc1	none (no result: ALR inh)
C[C@H]1CN([C@@H](C)CO)S(=O)(=O)c2ccc(-c3ccc(F)cc3)cc2O[C@H]1CN(C)Cc1cccc(F)c1	Env fusion inh 62[16.7 µM] (no result: NSD2 inh, CASP6 VEID inh, PglD inh, ALR inh)
Cc1c[nH]c2cccc(OCC(CNC(C)(C)C)OC(=O)c3ccccc3)c12 (stereo not given)	ALR inh 81
Oc1ccccc1C=NC1=NN(c2cccc(C(F)(F)F)c2)CC1	ALR inh 78 (no result: F508del corr)
CCCC(=O)Nc1ccc2c(c1)OC[C@H](C)N(Cc1ccccc1)C[C@@H](C)[C@H](OC)CN(C)C2=O	none (no result: NSD2 inh, ALR inh)
O=C(NN1C(=O)/C(=C/C=C/c2ccco2)SC1=S)c1ccccc1O	CASP6 VEID inh 92.1 (no result: NSD2 inh)
O=C(CN1CCCc2ccccc21)N/N=C/c1ccccc1	none (no result: F508del corr, PglD inh)
COc1cc(-c2cc(=O)c3ccc(O)cc3o2)cc(OC)c1OC	none (no result: NSD2 inh, Env fusion inh, ALR inh)
COc1cc(/C=N/NC(=O)C(N)=O)cc(OC)c1O	ALR inh 99 (no result: CASP6 VEID inh, PglD inh)
O=C(C1CCOCC1)N1C[C@H]2[C@@H](c3ccccc31)[C@H](CO)N2C(=O)Cc1ccccc1	none (no result: NSD2 inh, Env fusion inh, ALR inh)
CO[C@@H]1CN(C)C(=O)c2cc(NS(=O)(=O)c3cccc(F)c3)ccc2OC[C@H](C)NC[C@H]1C	none (no result: NSD2 inh, CASP6 VEID inh, ALR inh)
COc1ccc2nc(-c3ccccc3)cc(OC)c2c1	none (no result: Env fusion inh, PglD inh)
COc1ccc(N)cc1C#N	none (no result: NSD2 inh)
O=C(CCN1CCOCC1)N1CCCC(Nc2cccc(F)c2)C1 (stereo not given)	none
OCCCNCc1ccc(N(c2ccccc2)c2ccccc2)cc1	ALR inh 99
CCCN1C(=O)c2ccccc2NC1c1ccc(OC)cc1O (stereo not given)	ALR inh 88 (no result: Env fusion inh, F508del corr, CASP6 VEID inh)
COc1cccc(-c2ccc3c(c2)O[C@@H](CN(C)C(=O)C2CC2)[C@@H](C)CN([C@H](C)CO)S3(=O)=O)c1	none (no result: NSD2 inh, ALR inh)
CC[n+]1c(/C=C(\C)Nc2ccccc2)sc2ccccc21	ALR inh 89 (no result: F508del corr, CASP6 VEID inh, PglD inh)
CC(NC(=O)C(=O)N1CCCCC1)C(c1cccs1)N1CCN(c2ccccc2)CC1 (stereo not given)	ALR inh 99
O=C(Nc1ccc(Cl)cn1)c1cccc2ccccc12	F508del corr 13.3
C[C@@H]1CN([C@@H](C)CO)C(=O)c2cc(NC(=O)Nc3ccc(F)cc3)ccc2O[C@@H](C)CCCCO[C@@H]1CN(C)Cc1ccc2c(c1)OCO2	none (no result: NSD2 inh, ALR inh)
O=C(Nc1ccccc1N1CCCC1)c1cccc(F)c1	ALR inh 99
CO[C@H]1CN(C)C(=O)c2ccc(NC(=O)C3CC3)cc2OC[C@H](C)N(Cc2cc(F)ccc2F)C[C@@H]1C	Env fusion inh 81[16.7 µM] (no result: NSD2 inh, ALR inh)
COc1cc(C2N=C(c3ccccc3)NO2)cc(Br)c1O (stereo not given)	ALR inh 98 (no result: NSD2 inh, Env fusion inh, F508del corr, CASP6 VEID inh)
CO[C@@H]1CN(C)C(=O)c2ccc(NS(=O)(=O)CC(F)(F)F)cc2OC[C@@H](C)N(C)C[C@@H]1C	none (no result: NSD2 inh, ALR inh)
Cc1ccc(Nc2ccc(C(=O)O)cc2N)cc1	ALR inh 99 (no result: F508del corr, CASP6 VEID inh, PglD inh)
COc1ccc(S(=O)(=O)Nc2ccc3c(c2)C(=O)N([C@@H](C)CO)C[C@@H](C)[C@H](CN(C)Cc2ccc(C(F)(F)F)cc2)OCCCC[C@H](C)O3)cc1	Env fusion inh inconclusive (no result: NSD2 inh, ALR inh)
C[n+]1c2n(c3ccccc31)N=C(c1ccccc1)CS2	Env fusion inh 61!, ALR inh 89
O=C(NC(=S)N(Cc1ccccc1)c1ccccn1)C1CC1	ALR inh 99
COc1ccccc1NC(=O)N[C@@H]1C=C[C@H](CC(=O)NCc2ccc(Cl)c(Cl)c2)O[C@@H]1CO	Env fusion inh 74[16.7 µM] (no result: NSD2 inh, ALR inh)
CCCCN(C)CCCNC(=O)Cn1c(=O)sc2ccccc21	none (no result: NSD2 inh, F508del corr, CASP6 VEID inh)
COc1ccc(/C=N/NC(=S)Nc2ccccc2[N+](=O)[O-])cc1O	F508del corr 8.8
Oc1ccc(-c2nc(-c3ccc(F)cc3)c(-c3ccncc3)[nH]2)cc1	Env fusion inh 57 (no result: NSD2 inh, ALR inh)
CCC(=O)Nc1ccc2c(c1)OC[C@H](C)N(CCC(F)(F)F)C[C@H](C)[C@@H](OC)CN(C)C2=O	none (no result: NSD2 inh, Env fusion inh, PglD inh, ALR inh)
C[C@@H]1CN([C@H](C)CO)C(=O)c2cc(C#CCN(C)C)cnc2O[C@@H]1CN(C)C(=O)CCN1CCCCC1	none (no result: NSD2 inh, F508del corr, ALR inh)
COc1ccc(NC(=O)N[C@@H]2CC[C@@H](CCn3cc(-c4ccc(F)cc4)nn3)O[C@@H]2CO)cc1	F508del corr 9.2 (no result: NSD2 inh, ALR inh)
Cc1ccc(S(=O)(=O)N(C)C[C@@H]2Oc3ccc(NC(=O)Cc4cn(C)c5ccccc45)cc3C(=O)N([C@@H](C)CO)C[C@H]2C)cc1	none (no result: NSD2 inh, ALR inh)
C[C@@H]1CN([C@H](C)CO)C(=O)c2cc(C3=CCCCC3)cnc2O[C@@H]1CN(C)C(=O)c1ccccn1	none (no result: NSD2 inh, ALR inh)
O=[N+]([O-])c1ccccc1S(=O)(=O)n1cnc2ccccc21	ALR inh 95 (no result: PglD inh)
Cc1ccc(N(Cc2cc(=O)[nH]c3ccccc23)C(=O)CCl)c(C)c1	Env fusion inh 55.4 (no result: PglD inh)
COc1ccc(Cn2nnnc2C(c2cccs2)N2CCN(c3ccccc3)CC2)cc1 (stereo not given)	none (no result: Env fusion inh, F508del corr, CASP6 VEID inh)
O=c1c2sccc2nc(SCc2cc(=O)n3cc(Cl)ccc3n2)n1Cc1ccccn1	ALR inh 88.1 (no result: PglD inh)
COc1ccc(C(=O)Nc2ccc(N3CCCC3)cc2)cc1	none (no result: Env fusion inh, F508del corr, CASP6 VEID inh)
Cc1ccc(NC2=C(N3CCCCC3)C(=O)c3ccccc3C2=O)cc1	NSD2 inh 50.7 (no result: Env fusion inh, F508del corr, CASP6 VEID inh, PglD inh)
COc1cc(/C=C2\SC(=Nc3ccccc3)NC2=O)cc(Cl)c1O	none
COc1ccc(NC(=O)N[C@@H]2CC[C@H](CCn3cc(-c4ccc(F)cc4)nn3)O[C@@H]2CO)cc1	none (no result: NSD2 inh, ALR inh)
COc1ccc(CCCNC(=O)C2(C)Cc3c(-c4ccc(C(N)=O)cc4)ccnc3O2)cc1 (stereo not given)	none (no result: ALR inh)
CC1CCCN(CCC(=O)c2ccc(Br)cc2)C1 (stereo not given)	ALR inh 98.8 (no result: NSD2 inh, Env fusion inh, F508del corr, CASP6 VEID inh)
CC(=O)Nc1ccccc1OCC(=O)N(Cc1ccccc1)C(C)C	Env fusion inh 61 (no result: F508del corr)
COc1ccc(Br)cc1S(=O)(=O)NCc1ccccn1	none
CC(C)NC(=O)N(C)C[C@H]1Oc2c(NS(=O)(=O)c3ccccc3)cccc2C(=O)N([C@@H](C)CO)C[C@H]1C	none (no result: NSD2 inh, Env fusion inh, ALR inh)
Cc1ccc(-n2c(-c3nn(C)cc3Cl)n[nH]c2=S)cc1	none (no result: F508del corr, CASP6 VEID inh, PglD inh)
CN1C(=O)c2cc(NC(=O)C3CCC3)ccc2OC[C@H]2O[C@H](CC(=O)NCCc3ccncc3)CC[C@H]21	none (no result: NSD2 inh, Env fusion inh, PglD inh, ALR inh)
COc1cc(N=Cc2c(CO)cnc(C)c2O)cc(OC)c1OC	ALR inh 99
Oc1c(Br)cc(Br)cc1/C=N/Nc1ccc(Cl)nn1	none (no result: ALR inh)
